Source: PubChem BioAssay
Active and inactive are the calls of the source.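 How the source made its calls, unless noted: active means visually confirmed hit in the image check and inhibition above 20%; inconclusive means visually confirmed hit but inhibition not above 20%; inactive means no visual hit in the image check.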

Legend:
[1] = inhibitors of TNFa-induced NFkB p65 translocation, primary screen, imaging, HUVEC, MLSMR starter and 10KST1 sets (AID 438;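 active means inhibition above 20% together with a positive visual image hit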;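 further: compound added about 3h40 before a 20 min TNFalpha stimulation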;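 on inhibition: signal is the nuclear over cytoplasmic p65 intensity ratio per well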); settings: HUVEC TNFa-induced p65 nuclear translocation; cell count: measured here: nuclei count (cytotoxicity indicator), at 2.08 µM; inhibition: at 2 µM, stronger effect = higher value, 0% TNFa-plus-vehicle, 100% no-TNFa wells
[2] = endothelial E-selectin expression blockers – imaging, HUVEC, immunofluorescence, MLSMR starter and 10KST1 sets, primary screen (AID 487); settings: HUVEC TNFalpha-induced E-selectin immunofluorescence imaging, at 2 µM; inhibition: stronger effect = higher value; nuclei count: measured here: cell number, toxicity;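 on inhibition: signal is fraction of cell area covered by stained E-selectin grains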;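 on nuclei count: 100% = median nuclei count of all wells on the same plate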
[3] = Primary imaging screen for DUSP6 inhibitors that restore phospho-Erk in transfected HeLa cells, chemical complementation (AID 609;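 active means compounds giving at least 50% inhibition in the cell-based MKP-3 phosphatase rescue imaging test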;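 on inhibition: phospho-Erk level distribution per well compared with pooled transfected vehicle control wells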); settings: HeLa MKP-3 transfected, phospho-Erk imaging KS statistic, at 10 µM, cells stimulated with TPA for 15 min
[4] = biological target: Dual specificity protein phosphatase 6 (Homo sapiens) (UniProt Q16828); experiment: as above; settings: HeLa MKP-3 transfected, phospho-Erk imaging KS statistic; at 10 µM; stronger effect = higher value; cells stimulated with TPA for 15 min
Sequence of Dual specificity protein phosphatase 6 (Homo sapiens) (Q16828 whole entry, looked up): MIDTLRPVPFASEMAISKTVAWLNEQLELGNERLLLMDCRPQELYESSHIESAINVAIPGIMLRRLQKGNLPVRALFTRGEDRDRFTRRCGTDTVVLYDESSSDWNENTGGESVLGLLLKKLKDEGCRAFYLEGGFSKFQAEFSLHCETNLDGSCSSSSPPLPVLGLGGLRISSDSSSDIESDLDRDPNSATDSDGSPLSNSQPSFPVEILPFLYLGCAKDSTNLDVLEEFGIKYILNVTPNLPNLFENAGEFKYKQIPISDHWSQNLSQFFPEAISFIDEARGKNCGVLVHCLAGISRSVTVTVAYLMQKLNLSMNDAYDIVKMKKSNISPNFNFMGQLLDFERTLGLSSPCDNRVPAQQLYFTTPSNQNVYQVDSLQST

[5] = biological target: Voltage-gated potassium channel subunit beta-2 (Rattus norvegicus) (UniProt P62483); experiment: inhibitors of rat Kvbeta2 reductase activity – biochemical, NADPH fluorescence, primary screen (AID 622;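 active means fluorescence slope higher than the sample average by over 3 SD, cut at about -0.22 in these data, passing the limit was not always enough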;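 further: slope of raw intensity against log time taken from 70 to 1610 s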); settings: recombinant KvBeta, 4-cyanobenzaldehyde reduction, at 10 µM, stronger effect = higher value
Sequence of Voltage-gated potassium channel subunit beta-2 (Rattus norvegicus) (P62483 whole entry, looked up): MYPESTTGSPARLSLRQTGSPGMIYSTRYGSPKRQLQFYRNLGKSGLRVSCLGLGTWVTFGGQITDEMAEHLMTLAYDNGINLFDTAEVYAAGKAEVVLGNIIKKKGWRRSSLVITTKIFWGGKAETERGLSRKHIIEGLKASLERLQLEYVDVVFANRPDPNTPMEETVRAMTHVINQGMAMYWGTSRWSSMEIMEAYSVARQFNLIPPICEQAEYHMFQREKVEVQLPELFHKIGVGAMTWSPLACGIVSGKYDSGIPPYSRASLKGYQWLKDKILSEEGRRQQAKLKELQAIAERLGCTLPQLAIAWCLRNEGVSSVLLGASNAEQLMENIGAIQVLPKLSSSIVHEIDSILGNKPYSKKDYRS

[6] = biological target: Voltage-gated potassium channel subunit beta-2 (Rattus norvegicus) (UniProt P62483); experiment: enhancers of rat Kvbeta2 NADPH turnover – biochemical, NADPH fluorescence, primary screen (AID 623;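 active means NADPH fluorescence slope more negative than the mean of all samples by about 3 SD, 99.7% confidence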;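 further: fluorescence intensity change per second fitted from 20 to 320 s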); settings: Recombinant KvBeta, NADPH fluorescence decrease slope, 10 min; at 10 µM; stronger effect = lower value
[7] = biological target: Muscarinic acetylcholine receptor M4 (Homo sapiens) (UniProt P08173); experiment: M4-linked GIRK flux change, two-sided – cell-based, HEK293 M4/GIRK, thallium flux, BTC-AM, M4 allosteric agonist project, primary screen (AID 625;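 active means fluorescence slope after compound addition differing from the mean of all tested samples at 99.7% confidence, mostly higher but some lower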;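 further: thallium influx through GIRK channels coupled to M4 in HEK293 cells with BTC-AM dye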); settings: at 10 µM, actives lie on both sides
Sequence of Muscarinic acetylcholine receptor M4 (Homo sapiens) (P08173 whole entry, looked up): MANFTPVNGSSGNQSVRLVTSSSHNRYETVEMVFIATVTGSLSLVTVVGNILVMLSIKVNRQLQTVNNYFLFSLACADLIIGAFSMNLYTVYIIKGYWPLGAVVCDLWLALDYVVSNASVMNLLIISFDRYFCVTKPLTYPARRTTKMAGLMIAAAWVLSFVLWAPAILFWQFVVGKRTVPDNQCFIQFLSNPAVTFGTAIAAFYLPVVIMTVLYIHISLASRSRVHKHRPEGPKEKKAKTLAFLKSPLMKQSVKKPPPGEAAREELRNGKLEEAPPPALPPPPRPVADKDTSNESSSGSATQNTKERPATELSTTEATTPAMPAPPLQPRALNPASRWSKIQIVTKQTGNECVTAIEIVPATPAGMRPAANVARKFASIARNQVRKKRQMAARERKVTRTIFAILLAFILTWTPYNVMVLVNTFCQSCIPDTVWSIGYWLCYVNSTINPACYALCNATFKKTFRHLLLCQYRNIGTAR

[8] = inhibitors of larval lipid processing in zebrafish, primary screen, whole organism, PED6 fluorescence, gall bladder and intestine (AID 686;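 active means a full or partial loss of lipid-probe fluorescence in the fish gall bladder, intestine or both, judged by eye; inactive means no fluorescence loss, or compound toxic to the fish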;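 further: larvae 5 to 7 days old with five fish per well; signal comes from phospholipase A2 cleavage of quenched PED6 carried via bile; overnight exposure to compound and PED6 before scoring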); settings: Zebrafish larvae PED6 lipid processing, fluorescence scoring; screened at 20 µM (by protocol)
[9] = loss of swimming-algae plug formation – whole organism, Chlamydomonas reinhardtii, WT vs cilia-less mutant, absorbance, 96-well, primary screen (AID 463189;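 active means inhibition at or above 50% relative to wild type and mutant plate controls; inactive means inhibition below 50%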;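 further: 0% = wild type cc124 cells in DMSO and 100% = ciliumless bld1 mutant cells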); settings: Chlamydomonas reinhardtii gravitaxis, OD600 absorbance, 2 days; at 10 µM; stronger effect = higher value
[10] = measured here: cell density z-score
[11] = measured here: nuclear c-Myc green intensity z-score
[12] = measured here: nuclear pErk red intensity z-score, stronger effect = higher value

SMILES | cell count [1] | inhibition [1] | inhibition [2] | nuclei count [2] [%] | z-score [3, 10] | z-score [3, 11] | z-score [3, 12] | inhibition [4] | fluorescence slope [5] | NADPH fluorescence slope [6] | fluorescence slope [7] | outcome [8] | inhibition [9]
COc1ccc(CCn2c(=N)c(C(=O)NCc3ccco3)cc3c(=O)n4ccccc4nc32)cc1OC | 633 | -2.8% (inactive) | -94.3% (inactive) | 174 | 1.26 | -0.19 | 0.299 | 14.4% (inactive) | -0.507 (inactive) | -2.1e-05 (inactive) | 0.00335 (inactive) | inactive | -2.16% (inactive)
COc1ccc(C2C(C#N)=C(N)Oc3cc(C)n(CCN4CCOCC4)c(=O)c32)cc1OC (centres undefined) | 520 | -5.9% (inactive) | 0.9% (inactive) | 110 | -1.19 | 0.613 | -1.48 | -10.1% (inactive) | -0.468 (inactive) | -3.9e-05 (inactive) | 0.00521 (inactive) | inactive | 1.58% (inactive)
Cn1ncc(N=Cc2ccccc2O)c1C(=O)N1CCOCC1 | 723 | 6.6% (inactive) | -60.6% (inactive) | 172 | -0.778 | -0.56 | 0.451 | 7.93% (inactive) | -0.486 (inactive) | -9.6e-05 (inactive) | 0.00481 (inactive) | inactive | 32.2% (inactive)
Cc1ccc2cc(CNC(C)(C)C)c(=O)[nH]c2c1 | 632 | -4.2% (inactive) | -5% (inactive) | 141 | -0.205 | -0.75 | -0.413 | 7.7% (inactive) | -0.493 (inactive) | -3.2e-05 (inactive) | 0.00705 (inactive) | inactive | 2.56% (inactive)
Cc1ccc(-n2[nH]c(C)c(C=Nc3cc(C)ccn3)c2=O)cc1 | 512 | 3% (inactive) | 4.6% (inactive) | 87.7 | -0.346 | -0.03 | 0.605 | -13.3% (inactive) | -0.459 (inactive) | -3.6e-05 (inactive) | 0.0056 (inactive) | inactive | 51.3% (active)
COC(=O)c1ccc(C2/C(=C(/O)c3ccc(OC)cc3)C(=O)C(=O)N2Cc2ccco2)cc1 (centres undefined) | 603 | -5.8% (inactive) | -47.8% (inactive) | 96.4 | -1.62 | 0.429 | -2.41 | -4.59% (inactive) | -0.4 (inactive) | 4.5e-06 (inactive) | 0.0058 (inactive) | inactive | -8.72% (inactive)
CC(C)OC(=O)c1c2nc3ccccc3nc2n2c1[nH]c(=O)c1ccccc12 | 519 | 4% (inactive) | -30.4% (inactive) | 96.9 | 1.31 | -1.51 | -0.702 | 16.5% (inactive) | -0.445 (inactive) | 2e-05 (inactive) | 0.069 (active) | inactive | 6.9% (inactive)
C=CCOC(=O)C1=C(C)NC(SCC(=O)Nc2ccc(C)c(Cl)c2)=C(C#N)C1c1ccco1 (centres undefined) | 654 | -12.4% (inactive) | -141% (inactive) | 165 | 0.0936 | -0.359 | 0.4 | 10.1% (inactive) | -0.465 (inactive) | -2.6e-05 (inactive) | 0.00959 (inactive) | inactive | 6.54% (inactive)
CSc1nc2[nH]c3c(c2c2nncn12)CC(C)(C)OC3 | 554 | -4.9% (inactive) | -169% (inactive) | 129 | 0.946 | 0.54 | -1.06 | 5.42% (inactive) | -0.511 (inactive) | -8.3e-05 (inactive) | 0.00422 (inactive) | inactive | -2.07% (inactive)
CCN(CC)C(=O)CSc1nc2ccccc2c(=O)n1CC1CCCCC1 | 355 | -2.2% (inactive) | 4% (inactive) | 108 | -1.94 | 0.923 | -0.374 | 1.42% (inactive) | -0.484 (inactive) | 5.7e-06 (inactive) | 0.00498 (inactive) | inactive | 7.22% (inactive)
CCCC1C(c2ccc(OC)cc2)C(C#N)(C#N)C2(C#N)CC1(N)NC2=O (centres undefined) | 369 | -0.7% (inactive) | -28.9% (inactive) | 84.9 | -2.59 | 2.42 | -0.136 | -2.69% (inactive) | -0.495 (inactive) | 3.3e-05 (inactive) | 0.00515 (inactive) | inactive | -15.7% (inactive)
COc1ccc(Nc2nnc(C)c3ccccc23)cc1C(N)=O | 616 | -2.5% (inactive) | -91.7% (inactive) | 152 | -0.473 | 0.976 | -0.605 | 3.49% (inactive) | -0.459 (inactive) | -0.000141 (inactive) | 0.00456 (inactive) | inactive | -4.27% (inactive)
COc1ccc(N2C(=O)C3C(C2=O)C2C=CC3C23CC3)c(OC)c1 (centres undefined) | 517 | -4.2% (inactive) | 41.1% (inactive) | 197 | 0.465 | -0.843 | 1.05 | 11.9% (inactive) | -0.422 (inactive) | -4.3e-05 (inactive) | 0.00475 (inactive) | inactive | 24.5% (inactive)
